Bioassay records (PubChem)
Compounds with a hit are over-represented: about 18% of the library has one in this group of screens.
VDR inh = Inhibitors of the vitamin D receptor (VDR): qHTS. Vitamin D3 receptor (Homo sapiens), P11473. VDR-SRC2-3 peptide fluorescence polarization, 2 h. Potency, µM, inactives show max response, negative = inhibition, most hits filed as inhibitors. 0.93% of 400,000 active
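Reagent solutions, kept cold and dark, are dispensed first; compounds are then pinned in at 23 nl, plates briefly spun, and incubated 2 h at ambient temperature. Inhibition of VDR–SRC2-3 peptide binding is read by fluorescence polarization.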
DT40 TDP1 CPT = qHTS for Inhibitors of human tyrosyl-DNA phosphodiesterase 1 (TDP1): qHTS in cells in presence of CPT | Potency, µM (highest dose often 46.2 µM), without a hit: at the highest dose activity change, negative = growth inhibition, hits mostly inhibitors | AID 686979, 2013 | chicken DT40 Tdp1-/-;hTDP1 cells + 20 nM CPT, ATP luminescence, 48 h | 12% of 420,000 active; also: nearly all actives have a fitted effect of over 55% in size
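Chicken DT40 Tdp1-/- cells complemented with human TDP1, 400 cells/well, exposed to compounds plus 20 nM camptothecin for at least 48 h at 37 C; viability read as ATP content by CellTiter-Glo luminescence.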
TDP1 cell noCPT = qHTS for Inhibitors of human tyrosyl-DNA phosphodiesterase 1 (TDP1): qHTS in cells in absence of CPT. DT40 Tdp1-/- hTDP1 cells, no CPT, ATP luminescence, 48 h. Potency, µM (doses to about 46.2 µM), for the others: at the highest dose activity change, negative = growth inhibition, most hits filed as inhibitors. 15% of 420,000 active. AID 686978, 2013; also: nearly all actives have a fitted effect of over 55% in size
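Seeded 400 DT40-hTDP1 cells/well (vehicle DMSO, no 20 nM CPT); pinned compounds; ≥48 hr at 37 °C; CellTiter-Glo luminescence as viability measure.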
TDP1 inh = qHTS Assay for Inhibitors of Tyrosyl-DNA Phosphodiesterase (TDP1); recombinant TDP1, AlphaScreen DNA substrate cleavage; Potency, µM (top dose mostly 130 µM), for the others: at the highest dose activity change, negative = inhibition, usual class: inhibitors; 0.28% of 350,000 active; also: nearly all actives have a fitted effect of over 40% in size
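Signal: AlphaScreen proximity between streptavidin donor and anti-FITC acceptor beads on intact substrate. Reaction: Tdp1 1 nM, substrate 15 nM final, 5 min RT after 15 min compound preincubation.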
KAT2A inh = qHTS Assay for Inhibitors of GCN5L2; Histone acetyltransferase KAT2A (Homo sapiens), Q92830; GCN5L2 HAT assay, ThioGlo1 CoA-SH fluorescence; Potency, µM (highest dose often 58.9 µM), for the others: at the top dose activity change, negative = inhibition, hits mostly inhibitors; 0.21% of 390,000 active
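Preincubate 20nM GCN5L2 with compound 15 min, RT → add 50uM ThioGlo1 + 75uM H3(1-25) + 70uM acetyl-CoA → read fluorescence 0 and 20 min. Primary qHTS; fluorescent artifacts likely.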
PLK1 PBD inh = qHTS for Inhibitors of PLK1-PDB (polo-like kinase 1 - polo-box domain): Primary Screen | Serine/threonine-protein kinase PLK1 (Homo sapiens), P53350 | Plk1 PBD binding of FITC phosphopeptide, fluorescence polarization | Potency, µM, without a hit: max response, negative = inhibition, hits mostly inhibitors | 2.8% of 360,000 active | AID 720504, 2013; also: series mostly up to about 57 µM; nearly all actives have a fitted effect of over 65% in size
Target sequence (P53350 whole entry, looked up, the tested form may be a part): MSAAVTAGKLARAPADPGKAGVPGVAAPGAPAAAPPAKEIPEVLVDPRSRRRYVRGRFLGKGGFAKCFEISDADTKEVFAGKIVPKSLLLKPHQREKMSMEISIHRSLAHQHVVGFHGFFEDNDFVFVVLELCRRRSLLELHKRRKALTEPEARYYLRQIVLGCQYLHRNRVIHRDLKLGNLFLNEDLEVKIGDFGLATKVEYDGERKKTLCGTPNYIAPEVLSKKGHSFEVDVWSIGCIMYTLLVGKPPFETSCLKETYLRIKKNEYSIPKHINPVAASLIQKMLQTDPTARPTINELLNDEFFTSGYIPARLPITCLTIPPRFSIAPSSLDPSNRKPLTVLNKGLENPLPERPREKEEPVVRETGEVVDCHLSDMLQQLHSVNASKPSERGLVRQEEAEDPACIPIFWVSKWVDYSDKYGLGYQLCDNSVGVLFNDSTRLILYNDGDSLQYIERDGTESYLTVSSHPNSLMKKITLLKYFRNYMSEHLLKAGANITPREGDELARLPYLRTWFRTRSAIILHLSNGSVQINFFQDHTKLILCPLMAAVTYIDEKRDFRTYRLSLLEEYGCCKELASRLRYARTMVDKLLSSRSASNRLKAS
* marks the source's active call; other numbers are inactive results; ? = inconclusive; nt = not tested or not shown; [ ] = another dose, or the depositor's remark. Calls follow the shape of the dose curve; as a rule, active = well fitted curve in the direction sought with a large enough effect; inconclusive = small, poorly fitted or top-dose-only effect, or another doubt; inactive = no such curve, though single readings can be large; an effect the other way counts as inactive or inconclusive. % is scaled to controls: 0 for no effect and ±100 for the full control effect; potency is read from the fitted curve at half-maximal effect.

SMILES	VDR inh	DT40 TDP1 CPT	TDP1 cell noCPT	TDP1 inh	KAT2A inh	PLK1 PBD inh
CCN(C(=O)COC(=O)c1cccnc1SC)c1c(N)n(Cc2ccccc2)c(=O)[nH]c1=O	8%	5%	3%	2%	0%	8%
NC(Cc1ccc(C(F)(F)F)cc1)c1csc(Nc2ccc(C(=O)NCCCO)cn2)n1 (configuration not stated)	nt	?	16µM*	nt	nt	0%
CN(C)c1cc(Cl)c2nonc2c1N	?	3%	3%	5%	-29%	-18%
CC1CN(S(=O)(=O)c2cccc(C(=O)N=c3sccn3C)c2)CC(C)O1 (configuration not stated)	-2%	18µM*	?	0%	-3%	-9%
Cc1ccccc1C(=O)N1CCC(C(=O)OCc2ccccn2)CC1	-6%	-3%	-16%	0%	-5%	-1%
Cc1cccc2sc(NNC(=O)C3COc4ccccc4O3)nc12 (configuration not stated)	-9%	?	?	8%	-1%	-8%
Cc1ccc(C(C)C)c(OCC(=O)Nc2ccc(N3CCOCC3)cc2N2CCOCC2)c1	-13%	23µM*	18µM*	1%	-11%	-7%
O=C(NCCC1=CCCCC1)c1ccc2c(=O)n3nc(Nc4ccccc4)sc3nc2c1	14%	2.3µM*	3.7µM*	3%	3%	nt
CCNc1ncc2nc(-c3ccc(OC)cc3)c(=O)n(Cc3cccs3)c2n1	-11%	?	-24%	nt	-25%	nt
O=S(=O)(N/N=C\c1ccc(-c2ccccc2Cl)o1)c1ccccc1	-10%	11µM*	11µM*	?	-13%	-26%
COc1ccc(Nc2nc(C)cc(=O)[nH]2)cc1	-12%	-4%	-6%	-2%	6%	-7%
N=c1ccn(Cc2ccc(F)cc2)cc1	4%	?	10µM*	6%	-5%	-2%
Cc1cccc(CNC(=O)c2ccc(N3Cc4ccccc4Oc4ncccc43)s2)c1	5%	?	-83%	-3%	-18%	nt
Nc1c(C(=O)Nc2ccccc2Cl)nnn1Cc1cccc(Cl)c1	-6%	-22%	-29%	-1%	-1%	nt
CCCNC(=O)Cn1nc(C)n2c(cc3cc(F)ccc32)c1=O	34%	?	23%	nt	-25%	3%
COc1ccccc1NC1=C(N2CCCCC2)C(=O)c2ccccc2C1=O	?	2.1µM*	1.8µM*	1%	10%	-15%
CCOC(=O)C1=C(c2ccccc2)N=c2s/c(=C\c3cc(OC)c(OC)c(OC)c3)c(=O)n2C1c1cccs1 (configuration not stated)	16%	?	6.5µM*	-8%	4%	-7%
COCCn1c(SCC(=O)N2CCCCCC2)nnc1-c1ccco1	8%	-17%	4%	nt	-5%	-15%
Cc1nn(-c2ccccc2)c2c1cc1c(=O)n(C)c(=O)nc-1n2-c1cccc(Cl)c1	-11%	0%	-23%	2%	-1%	nt
CC1=C(C(=O)Nc2ccccc2)C2(CCCCC2)C(C#N)=C(SCC(N)=O)N1	?	?	16µM*	1%	-7%	3.4µM*
Cn1c(SCc2ccc(F)cc2)nc2ccc(C(=O)NCc3ccc(F)cc3)cc21	4%	16µM*	16µM*	2%	-13%	nt
O/N=C(/C[n+]1ccsc1)c1ccc(I)cc1	nt	5µM*	3.5µM*	nt	nt	nt
CCc1nc2ccc(C(=O)N(C)CC(=O)Nc3ccc(F)c(F)c3F)cc2nc1CC	-21%	?	?	-3%	-7%	-8%
COc1cccc(O)c1CN1CCCC(C(=O)c2cccc(C(F)(F)F)c2)C1 (configuration not stated)	-6%	16µM*	23µM*	0%	-9%	-1%
CC1CC(C)CN(c2ncc3c(n2)CC(c2ccc(Cl)cc2)CC3=O)C1 (configuration not stated)	25%	?	8.2µM*	3%	-4%	-5%
SMILES	VDR inh	DT40 TDP1 CPT	TDP1 cell noCPT	TDP1 inh	KAT2A inh	PLK1 PBD inh
O=C(Nc1ccccc1)/C(=C/c1ccc2c(c1)OCO2)NC(=O)c1ccco1	-6%	-3%	-9%	3%	-2%	-12%
COc1ccc(NC(=O)N2CCN(C(=O)Nc3ccc(OC)cc3)CC2)cc1	10%	?	?	6%	-3%	-11%
Cc1cccc(N2CCN(C(=O)c3oc(=O)c4ccccc4c3-c3ccccc3)CC2C)c1 (configuration not stated)	-12%	?	?	0%	-5%	nt
CC1=C(C(=O)OCc2ccccc2)C(c2ccccc2[N+](=O)[O-])NC(=O)N1C (configuration not stated)	-20%	?	23µM*	5%	9%	-5%
CC1CCC(NC(=O)CN2C(=O)NC(C)(C)C2=O)CC1 (configuration not stated)	8%	-9%	3%	2%[0.505 µM]	-6%	-3%
CCOC(=O)N1CCc2c(sc3c2c(=O)n(Cc2ccccc2)c(=O)n3CC(=O)Nc2ccc(F)cc2)C1	-7%	5.8µM*	10µM*	1%	-1%	nt
CCOC(=O)C1(C)CCCN(C(=O)c2ccc(OC(F)F)cc2)C1 (configuration not stated)	nt	-20%	-24%	nt	nt	-2%
Cc1cccc(CC(=O)NCCc2csc(-c3ccc(C(F)(F)F)cc3)n2)c1	14%	16µM*	15µM*	0%	-2%	nt
CSc1ncc(C(=O)Nc2cc(C)cc(C)c2)c(-c2ccccc2)n1	7%	-28%	?	6%	-6%	nt
CC1=C(C(=O)Nc2ccccc2)C(c2ccccc2C)n2nc(SCC(=O)c3ccc(C)cc3)nc2N1 (configuration not stated)	0%	5.8µM*	18µM*	-3%	-1%	nt
CSc1ncc(C(=O)N2CCN(c3ccc(Cl)cc3)CC2)c(C)n1	2%	?	?	1%	-8%	nt
Cc1ccc([N+](=O)[O-])cc1NC(=O)CN(c1ccccc1)S(=O)(=O)N(C)C	7%	1%	-27%	-1%	-7%	nt
Cc1cccc(CNc2ncncc2-c2ccccc2C(F)(F)F)c1	?	-17%	-23%	nt	-10%	nt
CC(C)(C)C1CCc2c(sc(NC(=O)Cn3nnc(-c4ccccc4F)n3)c2C#N)C1 (configuration not stated)	-13%	0%	-13%	2%	2%	nt
